Experimental data reported in PubChem BioAssay AID1159580 (chemical genetic matrix, 2015).
Where “and” joins values, the source holds several entries; their conditions need not be identical. Identical values can stand only once. The whole screen tested about 5,500 compounds, of which about 2,000 (36%) were called active. Not shown: some 18% with an inconclusive outcome. No stated cut-off is given here; in the data, active means normalized growth mostly below about 0.91 (no sharp cut-off); inconclusive means no clear call, values can overlap the other calls; inactive means mostly above about 0.92. The list shows a part of the results.

Experiment: chemical genetic growth profiling, strain panel (AID 1159580);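 further: tested at 20 µM; growth read once vehicle control cultures reached saturation at 30 °C; 1 = growth at the plate median or of vehicle wells; lower values mean less growth of the strain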
Settings: growth OD

Measured: normalized growth

NNCc1cccc(O)c1
inactive: S. cerevisiae deletion strains, locus YAL013W, strain DEP1, hits give low values 0.994 | S. cerevisiae deletion strains, locus YAL040C, strain CLN3, hits give low values 1.08 | S. cerevisiae deletion strains, locus YBR021W, strain FUR4, hits give low values 1.07 | S. cerevisiae deletion strains, locus YBR229C, strain ROT2, hits give low values 1 | S. cerevisiae deletion strains, locus YCL029C, strain bik1, hits give low values 0.988 | S. cerevisiae deletion strains, locus YCL061C, strain MRC1 (second series), hits give low values 0.984 | S. cerevisiae deletion strains, locus YDL035C, strain GPR1, hits give low values 0.969 | S. cerevisiae deletion strains, locus YDL074C, strain BRE1, hits give low values 0.98 | S. cerevisiae deletion strains, locus YDL101C, strain DUN1, hits give low values 0.994 | S. cerevisiae deletion strains, locus YDL134C, strain PPH21, hits give low values 0.994 | S. cerevisiae deletion strains, locus YDL192W, strain arf1, hits give low values 1 | S. cerevisiae deletion strains, locus YDR101C, strain arx1, hits give low values 0.989 | S. cerevisiae deletion strains, locus YDR150W, strain NUM1, hits give low values 0.987 and 0.976 | S. cerevisiae deletion strains, locus YDR162C, strain NBP2, hits give low values 0.987 | S. cerevisiae deletion strains, locus YDR318W, strain mcm21, hits give low values 1 | S. cerevisiae deletion strains, locus YDR363W, strain ESC2, hits give low values 1.01 | S. cerevisiae deletion strains, locus YDR388W, hits give low values 1.01 | S. cerevisiae deletion strains, locus YDR502C, strain sam2, hits give low values 0.996 | S. cerevisiae deletion strains, locus YEL061C, strain CIN8, hits give low values 1 | S. cerevisiae deletion strains, locus YER002W, strain NOP16, hits give low values 0.995 | S. cerevisiae deletion strains, locus YER110C, hits give low values 0.968 | S. cerevisiae deletion strains, locus YER155C, strain BEM2, hits give low values 1 | S. cerevisiae deletion strains, locus YER167W, strain BCK2, hits give low values 0.99 | S. cerevisiae deletion strains, locus YGL078C, strain dbp3, hits give low values 0.99 | S. cerevisiae deletion strains, locus YGL086W, strain mad1, hits give low values 0.984 | S. cerevisiae deletion strains, locus YGL248W, strain PDE1, hits give low values 0.996 | S. cerevisiae deletion strains, locus YGR078C, strain PAC10, hits give low values 1 | S. cerevisiae deletion strains, locus YGR135W, strain pre9, hits give low values 1.02 | S. cerevisiae deletion strains, locus YGR229C, strain SMI1, hits give low values 1.01 | S. cerevisiae deletion strains, locus YGR252W, strain gcn5, hits give low values 0.992 | S. cerevisiae deletion strains, locus YHR030C, strain SLT2, hits give low values 0.994 | S. cerevisiae deletion strains, locus YHR079C, strain IRE1 (second series), hits give low values 0.987 | S. cerevisiae deletion strains, locus YHR094C, strain hxt1, hits give low values 0.99 | S. cerevisiae deletion strains, locus YHR129C, strain ARP1, hits give low values 0.993 | S. cerevisiae deletion strains, locus YHR200W, strain rpn10, hits give low values 0.986 | S. cerevisiae deletion strains, locus YIL066C, strain RNR3, hits give low values 0.99 | S. cerevisiae deletion strains, locus YIL073C, strain SPO22, hits give low values 0.92 | S. cerevisiae deletion strains, locus YIL125W, strain kgd1, hits give low values 0.971 | S. cerevisiae deletion strains, locus YIR030C, strain dcg1, hits give low values 0.989 | S. cerevisiae deletion strains, locus YJL095W, strain BCK1, hits give low values 1.01 | S. cerevisiae deletion strains, locus YJL134W, strain LCB3, hits give low values 0.987 | S. cerevisiae deletion strains, locus YJL168C, strain set2, hits give low values 0.981 | S. cerevisiae deletion strains, locus YJL187C, strain SWE1 (second series), hits give low values 0.991 | S. cerevisiae deletion strains, locus YJR043C, strain POL32, hits give low values 0.974 | S. cerevisiae deletion strains, locus YJR075W, strain HOC1, hits give low values 0.99 | S. cerevisiae deletion strains, locus YKL009W, strain mrt4, hits give low values 0.966 | S. cerevisiae deletion strains, locus YKL068W, hits give low values 0.98 | S. cerevisiae deletion strains, locus YKL085W, strain MDH1 (second series), hits give low values 0.991 | S. cerevisiae deletion strains, locus YKL085W, strain MDH1, hits give low values 0.991 | S. cerevisiae deletion strains, locus YKL190W, strain CNB1, hits give low values 1 | S. cerevisiae deletion strains, locus YKR001C, strain vps1, hits give low values 1 | S. cerevisiae deletion strains, locus YLR039C, strain RIC1, hits give low values 0.928 | S. cerevisiae deletion strains, locus YLR058C, strain SHM2, hits give low values 0.994 | S. cerevisiae deletion strains, locus YLR102C, strain apc9, hits give low values 0.982 | S. cerevisiae deletion strains, locus YLR262C, strain YPT6, hits give low values 0.892 | S. cerevisiae deletion strains, locus YLR268W, strain sec22, hits give low values 1.01 | S. cerevisiae deletion strains, locus YLR330W, strain CHS5, hits give low values 0.987 | S. cerevisiae deletion strains, locus YLR342W, strain FKS1 (second series), hits give low values 0.965 | S. cerevisiae deletion strains, locus YLR371W, strain rom2, hits give low values 0.967 | S. cerevisiae deletion strains, locus YLR418C, strain cdc73, hits give low values 1.03 | S. cerevisiae deletion strains, locus YML016C, strain PPZ1, hits give low values 0.993 | S. cerevisiae deletion strains, locus YML032C, strain rad52, hits give low values 0.974 | S. cerevisiae deletion strains, locus YML124C, strain tub3, hits give low values 0.999 | S. cerevisiae deletion strains, locus YMR078C, strain ctf18, hits give low values 1 | S. cerevisiae deletion strains, locus YMR223W, strain ubp8, hits give low values 0.988 | S. cerevisiae deletion strains, locus YMR263W, strain SAP30, hits give low values 1 | S. cerevisiae deletion strains, locus YMR307W, strain GAS1, hits give low values 1.01 | S. cerevisiae deletion strains, locus YNL067W, strain RPL9B, hits give low values 0.994 | S. cerevisiae deletion strains, locus YNL128W, strain TEP1, hits give low values 1.01 and 0.986 | S. cerevisiae deletion strains, locus YNL153C, strain GIM3, hits give low values 1.02 and 1.01 | S. cerevisiae deletion strains, locus YNL175C, strain NOP13, hits give low values 0.994 | S. cerevisiae deletion strains, locus YNL197C, strain WHI3, hits give low values 1.01 | S. cerevisiae deletion strains, locus YNL224C, strain SQS1, hits give low values 0.987 | S. cerevisiae deletion strains, locus YNL233W, strain BNI4, hits give low values 1.01 | S. cerevisiae deletion strains, locus YNL250W, strain rad50, hits give low values 0.969 | S. cerevisiae deletion strains, locus YNL271C, strain bni1, hits give low values 0.98 | S. cerevisiae deletion strains, locus YNL298W, strain CLA4, hits give low values 1 | S. cerevisiae deletion strains, locus YNL307C, strain MCK1, hits give low values 0.997 | S. cerevisiae deletion strains, locus YNL322C, strain KRE1, hits give low values 0.991 and 0.996 | S. cerevisiae deletion strains, locus YNR052C, strain pop2, hits give low values 0.981 | S. cerevisiae deletion strains, locus YOL006C, strain TOP1, hits give low values 0.996 | S. cerevisiae deletion strains, locus YOL012C, strain htz1 0.847 | S. cerevisiae deletion strains, locus YOL147C, strain pex11, hits give low values 1 | S. cerevisiae deletion strains, locus YOR061W, strain CKA2, hits give low values 0.993 | S. cerevisiae deletion strains, locus YOR069W, strain VPS5, hits give low values 1 | S. cerevisiae deletion strains, locus YOR083W, strain WHI5 (second series), hits give low values 0.953 | S. cerevisiae deletion strains, locus YOR136W, strain idh2, hits give low values 0.994 | S. cerevisiae deletion strains, locus YOR144C, strain elg1, hits give low values 0.994 | S. cerevisiae deletion strains, locus YOR184W, strain ser1, hits give low values 0.974 | S. cerevisiae deletion strains, locus YOR316C, strain cot1, hits give low values 0.994 | S. cerevisiae deletion strains, locus YPL055C, strain LGE1, hits give low values 1 | S. cerevisiae deletion strains, locus YPL241C, strain CIN2, hits give low values 0.967 | S. cerevisiae deletion strains, locus YPR119W, strain clb2, hits give low values 0.998 | S. cerevisiae deletion strains, locus YPR141C, strain kar3, hits give low values 0.998 | S. cerevisiae deletion strains, locus YPR163C, strain tif3, hits give low values 1 | S. cerevisiae deletion strains, locus YPR167C, strain met16, hits give low values 0.999 | S. cerevisiae deletion strains, strain wtn01, hits give low values 0.994 | S. cerevisiae strains, strain wild type, hits give low values 0.994
